# High-throughput results: PubChem BioAssay, National Center for Advancing Translational Sciences (NCATS)
# Luc counter = Kinase-Glo luciferase inhibition (counter-screen) | Q27757 | Kinase-Glo luciferase, ATP luminescence, 8 min | Potency, µM (titrated, usually from 38.3 µM), for the others: at the top dose activity change, negative = inhibition, usual class: inhibitors | 200,000 compounds, 0.28% hits; also: nearly all actives have a fitted effect of over 60% in size
#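 Substrate mix (final 50 mM imidazole pH 7.2, 50 mM KCl, 7 mM MgCl2, 10 uM ATP, 0.01% Tween 20, 0.05% BSA) plus pin-tool compound, then Kinase-Glo detection mix; 8 min ambient, luminescence read.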
# Gal4-VP16 FLuc = inhibits Gal4-VP16 luciferase reporter, ROR gamma counter-screen; Drosophila S2 Gal4-VP16 UAS-luciferase, luminescence, 20 h; Potency, µM (highest dose often 53.6 µM), without a hit: top-dose activity, negative = inhibition, usual class: inhibitors; 310,000 compounds, 3.5% hits;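 also: Gal4-VP16 expression switched on by copper sulfate through the metallothionein promoter; nearly all actives have a fitted effect of over 50% in size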
# RORgamma inh = ROR gamma (mouse) transcription inhibition; Drosophila S2 Gal4-RORgamma UAS-luciferase reporter, 20 h; P51450; Potency, µM (top dose mostly 53.6 µM), for the others: at the top dose activity change, negative = inhibition, hits mostly inhibitors; 310,000 compounds, 5.4% hits; AID 2551; also: nearly all actives have a fitted effect of over 60% in size
# Target sequence (P51450 whole entry, looked up, the tested form may be a part): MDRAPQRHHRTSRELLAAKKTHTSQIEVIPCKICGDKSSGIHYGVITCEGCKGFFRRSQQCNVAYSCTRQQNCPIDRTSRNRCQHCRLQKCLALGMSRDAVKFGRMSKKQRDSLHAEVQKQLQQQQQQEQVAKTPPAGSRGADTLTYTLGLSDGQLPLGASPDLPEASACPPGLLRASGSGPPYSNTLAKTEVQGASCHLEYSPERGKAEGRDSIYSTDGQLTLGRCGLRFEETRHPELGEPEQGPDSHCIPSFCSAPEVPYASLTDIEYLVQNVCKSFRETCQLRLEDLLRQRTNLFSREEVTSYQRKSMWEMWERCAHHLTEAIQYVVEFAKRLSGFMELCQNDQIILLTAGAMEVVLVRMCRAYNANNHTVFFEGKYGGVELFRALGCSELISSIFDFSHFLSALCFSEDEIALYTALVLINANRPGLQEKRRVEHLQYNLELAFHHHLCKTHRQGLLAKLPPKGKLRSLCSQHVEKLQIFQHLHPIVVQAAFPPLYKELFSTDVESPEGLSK
#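 Stable Schneider cell line, Gal4 DNA-binding domain fused to ROR gamma, UAS-luciferase. Cmpd 1 hr RT → CuSO4 700 uM final → 20 hr RT → luciferase reagent 10 min → luminescence.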
# Active calls of the source: *; ? = inconclusive; . = no result shown; [ ] = dose if it differs, or a comment. A selection: hits, their analogues and other compounds. The true share with any hit is near 6.4%. Calls follow the shape of the dose curve; as a rule, active = well fitted curve in the direction sought with a large enough effect; inconclusive = small, poorly fitted or top-dose-only effect, or another doubt; inactive = no such curve, though single readings can be large; an effect the other way counts as inactive or inconclusive. % is scaled to controls: 0 for no effect and ±100 for the full control effect; potency is read from the fitted curve at half-maximal effect.
SMILES,Luc counter,Gal4-VP16 FLuc,RORgamma inh
CCCOC(=O)Nc1ccc(N2CCCCC2)cc1,-7%,?,11µM*
CCOC(CNC(=O)c1ccc2c(c1)ncn2-c1ccccc1OC)OCC,.,-11%,-5%
COc1ccc(CCNC(=S)NCc2cccs2)cc1OC,1%,0%,?
CCOC(=O)N1CCC(=NNC(=O)c2ccccc2F)CC1,-4%,24%,-1%
COC(=O)C(Cc1ccccc1)NC(=O)CCCC(=O)NCc1cccc(OC)c1 (stereo unspecified),.,2%,2%
O=C(c1cc2cc([N+](=O)[O-])ccc2oc1=O)N1CCOCC1,-21%,?,5µM*
CC1CCC(C(C)C)C(OC(=O)C[n+]2cccc(C(N)=O)c2)C1 (stereo unspecified),7%,-7%,-7%
O=C(/C(=C(\O)c1ccccc1)c1nc2ccccc2[nH]1)c1ccccc1,.,?,7.9µM*
O=C(Nc1ccc2nsnc2c1)N1CCCCCC1,-5%,11%,?
Cc1cc(C)n(CC(C)NCc2cn[nH]c2-c2ccc(C)c(C)c2)n1 (stereo unspecified),-3%,-11%,-4%
O=C1NC(c2ccccc2)(C(F)(F)F)SC2=NCCCN12 (stereo unspecified),1%,6%,29%
Cc1cccc(NC(=S)NC2CCCCC2)n1,.,4.5µM*,1µM*
Brc1ccc(-c2csc(N3CCCCCC3)n2)cc1,.,?,11µM*
CC1CCCCN1S(=O)(=O)c1ccc(C(=O)Nc2nnc(-c3ccccc3Cl)o2)cc1 (stereo unspecified),-3%,0.5µM*,0.71µM*
COc1ccc(N=C2S/C(=C\c3ccc(OCC(=O)O)cc3)C(=O)N2CCc2c[nH]c3ccccc23)cc1,5%,6%[10 µM],2%
COc1ccc(C(=O)N2CCN(c3ccc([N+](=O)[O-])c(NCCc4ccc(OC)c(OC)c4)c3)CC2)cc1,3%,4µM*,?
CCN1CCN(c2ncnc3sc4c(c23)CCC(C)C4)CC1 (stereo unspecified),.,-2%,0%
Cc1ccc(Sc2ncnc3onc(C)c23)cc1,8%,22µM*,10µM*
Cc1cc(C(=O)CN2CCCCC2)c(C)n1-c1ccc(F)cc1,0%,6%,0%
COc1ccccc1/C=C1/C(=O)N(c2ccc([N+](=O)[O-])cc2)N=C1C,.,-9%,-2%
COc1ccc(-c2cc3nc(CCl)[nH]c(=O)c3s2)cc1,.,10µM*,?
C/C(=N\Nc1cc(-c2ccccc2)nc(-c2ccccc2)n1)c1ccc(O)c(C)c1,2%,13µM*,8.9µM*
COc1cccc(Cn2c(=O)c(-c3cc(F)cc(F)c3)nc3cnc(N(C)C)nc32)c1,.,3%,0%
O=C(NC1CCCCC1)C(c1ccccn1)N(C(=O)c1csnn1)c1ccccc1F (stereo unspecified),.,-2%,-18%
Cn1c(=O)c2c(nc(N/N=C/c3ccc(OC(=O)c4ccco4)cc3)n2Cc2ccc(F)cc2)n(C)c1=O,1%,18µM*,-11%
SMILES,Luc counter,Gal4-VP16 FLuc,RORgamma inh
Cc1ccc(-c2n[nH]c(Cc3ccccc3)n2)cc1,.,-4%,21%
O=C(Nc1cnccn1)Nc1ccc(Cl)cc1Cl,-5%,-9%,-3%
CCOC(=O)C(C)Oc1c(C(=O)OC)sc2ncccc12 (stereo unspecified),-2%,14%,8%
CCOc1ccc(Oc2cc(NC(=O)c3ccco3)cc([N+](=O)[O-])c2)cc1,6%,?,?
O/N=C1\CCCc2ccccc21,.,-13%,9%
CCSCCc1nnc(NC(=O)Nc2cccc(C(F)(F)F)c2)s1,1%,18µM*,?
Oc1ccc(-c2cn3ccccc3n2)cc1O,.,-24%,-40%
S=c1[nH]nc(CCc2ccccc2)n1-c1ccc(Cl)cc1,-1%,?,1.8µM*
O=Cc1cn(CCC(=O)O)nc1-c1cc2ccccc2o1,-1%,?,12%
Cc1cc(Br)cnc1NC(=S)Nc1ccc(F)cc1F,.,?,6.3µM*
COc1ccccc1N1CCN(Cc2nc(N)nc(Nc3ccc(C)c(Cl)c3)n2)CC1,1%,1%,11µM*
O=C(CCc1nnc2ccc(N3CCCC3)nn12)Nc1cc(F)ccc1F,.,7%,8%
Cc1ccc(CNC(=O)C2CCCN2C(=O)Nc2ccccc2)cc1 (stereo unspecified),.,2%,-10%
CC(C)(C)c1ccc(C(=O)O/N=C(\N)c2ccccc2)cc1,.,6.3µM*,1.1µM*
CC(C)Nc1oc(-c2ccccc2)nc1-c1cccc2ccccc12,-1%,4%,0%
O=C(Oc1ccc(Cl)c2cccnc12)c1ccco1,-7%,1.6µM*,0.89µM*
O=C(N/N=C/c1ccc[nH]1)c1ccncc1,2%,?,20µM*
O=C(NCCC1=CCCCC1)C1CCCN(S(=O)(=O)c2cccnc2)C1 (stereo unspecified),16%,5%,28%
CNC(=O)C[C@@H](N)C(=O)N[C@@H](C(=O)N[C@@H]1C(=O)N2[C@@H]1SC(C)(C)[C@@H]2C(=O)O)c1ccc(O)cc1,.,3%,1%
N#Cc1c(NC(=O)c2ccccc2)sc2c1CCCCC2,-12%,?,?
CN1CCN(CC(=O)Nc2ccc([N+](=O)[O-])cc2Br)CC1,0%,0%,16%
Cc1noc2ncnc(Sc3ccc(Cl)cc3)c12,-1%,6.3µM*,7.1µM*
COCCn1c(=O)c(-c2ccccc2)nc2cnc(N(C)C)nc21,.,8%,17%
O=C(COc1cccc2cccnc12)N1CCc2ccccc21,-1%,-15%,-6%
Cc1cc2c(NC3CCCCC3)ncnc2s1,.,13µM*,?
SMILES,Luc counter,Gal4-VP16 FLuc,RORgamma inh
Cc1sc(NC(=O)CN2CCCC2)nc1-c1ccc2c(c1)CCN2C(=O)c1cccc(F)c1,.,?,11µM*
CSc1nc(Sc2ccccc2)c2ccccc2n1,1%,0%[0.365 µM],-30%
CCN(CC)C(=O)c1ccc(-c2nnc(Nc3ccc(O)cc3)c3ccccc23)cc1,.,-5%,2%
Cc1cc2c(c(=O)n1-c1ccccc1)C1O[C@](c3ccsc3)(Cc3ccccc31)O2,.,?,-8%[10 µM]
COc1ccc(/C=C(\C#N)C(=O)NCCc2ccccc2)cc1OCc1ccccc1,-5%,1%,?
CC(C)(C)NC(=S)NC(=O)C12CC3CCC(CC(C3)C1)C2,-1%,4.5µM*,2.8µM*
CC1CCCCC1NC(=O)CCN1C(=O)C2C3C=CC(C3)C2C1=O (stereo unspecified),.,2%,16%
Cc1noc(/C=C/c2cccs2)c1S(=O)(=O)N1CCC(C(=O)NCCCN2CCCC(C)C2)CC1 (stereo unspecified),-2%,3%,3%
COc1ccc(-c2cc(C(=O)N3CCN(C(=O)c4ccccc4F)CC3)[nH]n2)cc1,.,1%,11%
COc1ccccc1S(=O)(=O)c1ccccc1[N+](=O)[O-],-5%,-3%,28%
COc1cc(OC)cc(-n2nnnc2SCC(=O)N2CCCc3ccccc32)c1,-3%,3%,20%
Cc1csc(NC(=O)c2cc3c(s2)CCCC3)n1,.,?,10%
